# The full list was thinned out, with the strongest signals kept by preference.
# B1: FliC (Clostridium difficile) (protein)
# chain: MRVNTNVSALIANNQMGRNVNGQSKSMEKLSSGVRIKRAADDAAGLAISEKMRAQIKGLDQAGRNVQDGISVVQTAEGSLEETGNILQRMRTLSLQSANEINNTEEREKIADELTQLKDEIERISSSTEFNGKKLLDGTSSTIRLQVGASYGTNVSGTSNNNNEIKIQLVNTASIMASAGITTASIGSMKAGGTTGTDAAKTMVSSLDAALKSLNSSRAKLGAQQNRLESTQNNLNNTLENVTAAESRIRDTDVASEMVNLSKMNILVQASQSMLAQANQQPQGVLQLLG
# Columns and labels:
# Assay in all cases: glycan array binding signal (z-score within array); higher = stronger binding
# Conditions in all cases: glycan notation: IUPAC condensed, linker removed
# GalNAc(b1-3)Gal = target: GalNAc(b1-3)Gal
# Method in brief: (§1)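 Negative Z-scores can be read as non-binding. The Z-score is calculated within each array and then averaged across arrays of one protein sequence at different concentrations or buffers and across linkers. Arrays, 3228 in all, were curated from the Consortium for Functional Glycomics database and kept only where the protein sequence was available.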
# GalNAc6S(b1-4)GlcNAc = target: GalNAc6S(b1-4)GlcNAc
# Method in brief: as §1
# Glc(b1-6)Glc = target: Glc(b1-6)Glc
# Method in brief: as §1
# [1] = target: GlcNAc(a1-4)Gal(b1-3)GlcNAc
# Method in brief: as §1
# [2] = target: GlcNAc(b1-2)Man(a1-3)[GlcNAc(b1-2)Man(a1-6)]Man(b1-4)GlcNAc(b1-4)[Fuc(a1-6)]GlcNAc
# Method in brief: as §1
# [3] = target: GlcNAc(b1-3)Gal(b1-4)GlcNAc(b1-2)[GlcNAc(b1-3)Gal(b1-4)GlcNAc(b1-6)]Man(a1-6)[GlcNAc(b1-3)Gal(b1-4)GlcNAc(b1-2)Man(a1-3)]Man(b1-4)GlcNAc(b1-4)GlcNAc
# Method in brief: as §1
# [4] = target: GlcNAc(b1-3)Gal(b1-4)GlcNAc(b1-3)Gal(b1-4)GlcNAc(b1-2)Man(a1-3)[GlcNAc(b1-3)Gal(b1-4)GlcNAc(b1-3)Gal(b1-4)GlcNAc(b1-2)Man(a1-6)]Man(b1-4)GlcNAc(b1-4)GlcNAc
# Method in brief: as §1
# [5] = target: GlcNAc(b1-3)Gal(b1-4)GlcNAc(b1-3)Gal(b1-4)GlcNAc(b1-3)Gal(b1-4)GlcNAc(b1-2)Man(a1-3)[GlcNAc(b1-3)Gal(b1-4)GlcNAc(b1-3)Gal(b1-4)GlcNAc(b1-3)Gal(b1-4)GlcNAc(b1-2)Man(a1-6)]Man(b1-4)GlcNAc(b1-4)[Fuc(a1-6)]GlcNAc
# Method in brief: as §1
# [6] = target: GlcNAc(b1-3)Gal(b1-4)GlcNAc(b1-3)Gal(b1-4)GlcNAc(b1-3)Gal(b1-4)GlcNAc(b1-3)Gal(b1-4)GlcNAc(b1-2)Man(a1-3)[GlcNAc(b1-3)Gal(b1-4)GlcNAc(b1-3)Gal(b1-4)GlcNAc(b1-3)Gal(b1-4)GlcNAc(b1-3)Gal(b1-4)GlcNAc(b1-2)Man(a1-6)]Man(b1-4)GlcNAc(b1-4)[Fuc(a1-6)]GlcNAc
# Method in brief: as §1
# [7] = target: GlcNAc(b1-3)[GlcNAc(b1-6)]Gal(b1-4)GlcNAc
# Method in brief: as §1
# GlcNAc(b1-6)GalNAc = target: GlcNAc(b1-6)GalNAc
# Method in brief: as §1
# [8] = target: GlcNAc6S(b1-3)Gal(b1-4)GlcNAc
# Method in brief: as §1
# [9] = target: Man(a1-2)Man(a1-6)[Man(a1-3)]Man(a1-6)[Man(a1-2)Man(a1-2)Man(a1-3)]Man
# Method in brief: as §1
# Man(a1-3)[Man(a1-6)]Man = target: Man(a1-3)[Man(a1-6)]Man
# Method in brief: as §1
# [10] = target: Man(a1-3)[Man(a1-6)]Man(a1-6)[Man(a1-2)Man(a1-3)]Man(b1-4)GlcNAc(b1-4)GlcNAc
# Method in brief: as §1
# [11] = target: Neu5Ac(a2-3)Gal(b1-3)GlcNAc(b1-2)Man(a1-3)[GlcNAc(b1-4)][Neu5Ac(a2-3)Gal(b1-3)GlcNAc(b1-2)Man(a1-6)]Man(b1-4)GlcNAc(b1-4)GlcNAc
# Method in brief: as §1
# [12] = target: Neu5Ac(a2-3)Gal(b1-3)GlcNAc(b1-4)Gal(b1-4)Glc
# Method in brief: as §1
# [13] = target: Neu5Ac(a2-3)Gal(b1-3)[Neu5Ac(a2-6)]GlcNAc(b1-3)[Fuc(a1-3)[Gal(b1-4)]GlcNAc(b1-6)]Gal(b1-4)Glc
# Method in brief: as §1
# [14] = target: Neu5Ac(a2-3)Gal(b1-4)GlcNAc(b1-2)[Neu5Ac(a2-3)Gal(b1-4)GlcNAc(b1-6)]Man(a1-6)[Neu5Ac(a2-3)Gal(b1-4)GlcNAc(b1-2)Man(a1-3)]Man(b1-4)GlcNAc(b1-4)GlcNAc
# Method in brief: as §1
# [15] = target: Neu5Ac(a2-3)Gal(b1-4)GlcNAc(b1-3)Gal(b1-4)GlcNAc(b1-2)Man(a1-3)[Neu5Ac(a2-3)Gal(b1-4)GlcNAc(b1-3)Gal(b1-4)GlcNAc(b1-2)Man(a1-6)]Man(b1-4)GlcNAc(b1-4)GlcNAc
# Method in brief: as §1
# [16] = target: Neu5Ac(a2-3)Gal(b1-4)GlcNAc(b1-3)Gal(b1-4)GlcNAc(b1-3)Gal(b1-4)GlcNAc(b1-2)Man(a1-3)[Neu5Ac(a2-3)Gal(b1-4)GlcNAc(b1-3)Gal(b1-4)GlcNAc(b1-3)Gal(b1-4)GlcNAc(b1-2)Man(a1-6)]GalNAc
# Method in brief: as §1
# [17] = target: Neu5Ac(a2-3)Gal(b1-4)GlcNAc(b1-3)Gal(b1-4)GlcNAc(b1-3)GalNAc
# Method in brief: as §1
# [18] = target: Neu5Ac(a2-3)Gal6S(b1-4)[Fuc(a1-3)]GlcNAc
# Method in brief: as §1
# [19] = target: Neu5Ac(a2-6)Gal(b1-4)GlcNAc(b1-2)Man(a1-3)[Gal(b1-4)GlcNAc(b1-2)Man(a1-6)]Man(b1-4)GlcNAc(b1-4)GlcNAc
# Method in brief: as §1
# [20] = target: Neu5Ac(a2-6)Gal(b1-4)GlcNAc(b1-2)Man(a1-3)[GlcNAc(b1-2)Man(a1-6)]Man(b1-4)GlcNAc(b1-4)GlcNAc
# Method in brief: as §1
# [21] = target: Neu5Ac(a2-6)Gal(b1-4)GlcNAc(b1-3)Gal(b1-4)GlcNAc(b1-3)Gal(b1-4)GlcNAc(b1-2)Man(a1-3)[Neu5Ac(a2-6)Gal(b1-4)GlcNAc(b1-3)Gal(b1-4)GlcNAc(b1-3)Gal(b1-4)GlcNAc(b1-2)Man(a1-6)]GalNAc
# Method in brief: as §1
# [22] = target: Neu5Ac(a2-6)Gal(b1-4)GlcNAc(b1-6)[Gal(b1-3)GlcNAc(b1-3)]Gal(b1-4)Glc
# Method in brief: as §1
# Neu5Ac(a2-8)Neu5Ac = target: Neu5Ac(a2-8)Neu5Ac
# Method in brief: as §1
# [23] = target: Neu5Ac(a2-8)Neu5Ac(a2-3)[GalNAc(b1-4)]Gal(b1-4)Glc
# Method in brief: as §1
binder,measurement,setting,value
B1,glycan array binding signal (z-score),GalNAc(b1-3)Gal,-0.175
same,glycan array binding signal (z-score),GalNAc6S(b1-4)GlcNAc,0.047
same,glycan array binding signal (z-score),Glc(b1-6)Glc,1.72
same,glycan array binding signal (z-score),[1],0.947
same,glycan array binding signal (z-score),[2],0.458
same,glycan array binding signal (z-score),[3],3
same,glycan array binding signal (z-score),[4],0.372
same,glycan array binding signal (z-score),[5],-0.149
same,glycan array binding signal (z-score),[6],-0.369
same,glycan array binding signal (z-score),[7],-0.057
same,glycan array binding signal (z-score),GlcNAc(b1-6)GalNAc,-0.08
same,glycan array binding signal (z-score),[8],0.071
same,glycan array binding signal (z-score),[9],0.153
same,glycan array binding signal (z-score),Man(a1-3)[Man(a1-6)]Man,-0.471
same,glycan array binding signal (z-score),[10],3.18
same,glycan array binding signal (z-score),[11],0.514
same,glycan array binding signal (z-score),[12],0.17
same,glycan array binding signal (z-score),[13],-0.645
same,glycan array binding signal (z-score),[14],-0.275
same,glycan array binding signal (z-score),[15],1.02
same,glycan array binding signal (z-score),[16],6.63
same,glycan array binding signal (z-score),[17],-0.31
same,glycan array binding signal (z-score),[18],-0.433
same,glycan array binding signal (z-score),[19],-0.515
same,glycan array binding signal (z-score),[20],0.511
same,glycan array binding signal (z-score),[21],2.32
same,glycan array binding signal (z-score),[22],-0.577
same,glycan array binding signal (z-score),Neu5Ac(a2-8)Neu5Ac,-0.234
same,glycan array binding signal (z-score),[23],-0.626

# — the supplement of paper PMC8728848
